In the library only some 19% were active in any assay of this set; here they are far more common.
IL1B secr inh: inhibitors of inflammasome signaling (IL-1 beta secretion); activity change, % at 57.5 µM; 360,000 compounds, 4.7% hits; THP-1 LPS/ATP IL-1B secretion, AlphaLISA, 16 h; active compounds read low; in the data active means activity change below about -50%; inconclusive means mostly about -30% to -49%
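Secreted IL-1B measured by AlphaLISA bead assay after 16 h compound exposure of THP-1 cells; compounds (final up to 57.5 uM) added 1 h before LPS (250 ng/mL) and ATP (1.25 mM) stimulation; lower signal means less secretion.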
HT1080-NT tox: kills 2HG-producing HT-1080-NT fibrosarcoma cells; Potency, µM (doses to about 46.1 µM), hits mostly cytotoxic; HT-1080-NT fibrosarcoma viability, CellTiter-Glo ATP luminescence, 48 h; AID 686970; 360,000 compounds, 1.6% hits;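 further: NT is the 2HG producing partner of a matched IDH1 knockdown line; nearly all actives have a fitted effect of over 55% in size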
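Viability by CellTiter-Glo luminescence after 48 h compound exposure at 37C of HT-1080-NT cells (750/well, RPMI, 5% FBS). % activity scaled between DMSO wells and medium-only wells, then curve-fitted and categorized by curve class.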
HT1080 IDH1KD tx: toxicity to HT-1080 IDH1 knockdown cells (counter line). HT-1080 IDH1 knockdown viability, ATP luminescence, 48 h. 360,000 compounds, 2% hits. Potency, µM (titrated, usually from 46.1 µM), most hits filed as cytotoxic
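After a 2 h attachment period, IDH1KD HT-1080 cells took pin-transferred compound for 48 h at 37 °C; ATP-based luminescence after 10 min room-temperature reagent incubation reported viability.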
DT40 TDP1 no CPT: qHTS for Inhibitors of human tyrosyl-DNA phosphodiesterase 1 (TDP1): qHTS in cells in absence of CPT. DT40 Tdp1-/- hTDP1 cells, no CPT, ATP luminescence, 48 h. Potency, µM (doses to about 46.2 µM), most hits filed as inhibitors. 420,000 compounds, 15% hits. AID 686978, 2013; further: nearly all actives have a fitted effect of over 55% in size
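Compound effects on proliferation are scored in DT40 Tdp1-/-;hTDP1 cells in the absence of CPT. ATP levels (CellTiter-Glo luminescence) are recorded after a ≥48 hr, 37 °C incubation.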
DT40 TDP1 CPT: growth inhibition of DT40 Tdp1-/-;hTDP1 cells with camptothecin (screen for TDP1 inhibitors); chicken DT40 Tdp1-/-;hTDP1 cells + 20 nM CPT, ATP luminescence, 48 h; Potency, µM (series often up to 46.2 µM), actives largely listed as inhibitors; 420,000 compounds, 12% hits; AID 686979; further: nearly all actives have a fitted effect of over 55% in size
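Chicken DT40 Tdp1-/- cells complemented with human TDP1, 400 cells/well, exposed to compounds plus 20 nM camptothecin for at least 48 h at 37 C; viability read as ATP content by CellTiter-Glo luminescence.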
Hits are given with their value; 0 = inactive; ? = inconclusive; - = no result given; [ ] = remark or other dose. Unless noted, the call rests on the fitted dose curve; in most records, active means well fitted curve in the direction sought with a large enough effect; inconclusive means small, poorly fitted or top-dose-only effect, or another doubt; inactive means no such curve, though single readings can be large; an effect the other way counts as inactive or inconclusive.

SMILES | IL1B secr inh | HT1080-NT tox | HT1080 IDH1KD tx | DT40 TDP1 no CPT | DT40 TDP1 CPT
Cc1oc2c(CN3CCCCC3)c(O)ccc2c(=O)c1-c1ccc(Cl)cc1 | 0 | 0 | 0 | 0 | 0
COc1cccc(CNC(=O)CNS(=O)(=O)c2ccc3nc(C)sc3c2)c1 | - | - | - | 15µM | ?
CCN(c1ccccc1)S(=O)(=O)c1ccc(Cl)c(C(=O)N2CCCC2)c1 | 0 | 0 | 0 | 14.6µM | ?
O=C(C[N+]1(CC(O)c2ccccc2)CCOCC1)c1ccccc1 (centres undefined) | - | - | - | 0 | 0
COC(=O)c1ccccc1NC(=O)Cn1c(=O)n(Cc2ccccc2)c(=O)c2c(C)c(C)sc21 | 0 | 0 | 0 | 0 | 0
COc1ccc(Cl)cc1NC(=O)CN(C)C(=O)c1ccc(-n2nc(C)cc2C)cc1 | 0 | 0 | 0 | 14.6µM | 18.4µM
C=C(C)c1cccc(C(C)(C)NC(=O)Nc2ccc(C)cn2)c1 | 0 | 0 | 0 | 18µM | 18µM
CSc1ccc(C(=O)N2CCc3ccc(NC(=O)c4ccccn4)cc3C2)cc1 | 0 | 0 | 0 | ? | ?
Cc1cc(C)c(NC(=O)CN(C)S(=O)(=O)c2ccc3c(c2)n(C)c(=O)c(=O)n3C)c(C)c1 | 0 | 0 | 0 | 0 | ?
CNc1cc(C)c(C#N)c2nc3ccccc3n12 | 0 | 0 | 0 | 0 | 0
O=C(NCc1ccccc1)NCc1cccs1 | 0 | 0 | 0 | 0 | 0
CC(C)CN(C(=O)c1cccc(S(=O)(=O)N2CCN(c3ccc(F)cc3)CC2)c1)C1CCS(=O)(=O)C1 (centres undefined) | 0 | 0 | 0 | ? | ?
CC1C(=O)N(Cc2cn(Cc3ccco3)nn2)CCS(=O)(=O)N1Cc1ccc(-c2ccccc2C(F)(F)F)cc1 (centres undefined) | -60 | ? | ? | ? | ?
Cc1ccc(-c2cnc(C(O)c3ccc(Cl)c(Cl)c3)[nH]2)cc1 (centres undefined) | 0 | ? | ? | 15µM | ?
CCOc1ccccc1NC(=O)CN1C(=O)COc2ccc(C)cc21 | 0 | 0 | 0 | 0 | 0
CC1CCCCC12NC(=O)N(CC(=O)Nc1sccc1C(N)=O)C2=O (centres undefined) | 0 | 0[9.24 µM] | 0 | 0 | 0
CC1(C(=O)N2Cc3ccccc3C2)CCN1C(=O)Cc1ccccc1 (centres undefined) | 0 | 0 | 0 | ? | ?
Cc1cc2cc(C)c3nnc(SCc4ccccn4)n3c2cc1C | 0 | 0 | 0 | ? | 23µM
COc1ccc(C2CCCN2C(=O)Nc2ccc(F)cc2)cc1OC (centres undefined) | 0 | 0 | 0 | 0 | 0
CCCN(CC(=O)Nc1ccc(F)c(F)c1F)C(=O)c1cc([N+](=O)[O-])ccc1N1CCOCC1 | 0 | 0 | 0 | ? | ?
COC(=O)c1cnc(Nc2nc(C(N)Cc3ccccc3)cs2)nc1C(F)(F)F (centres undefined) | ? | ? | ? | 21µM | 23µM
CCOC(=O)C1(C)CCCN(C(=O)c2ccc(-c3ccccc3)cc2)C1 (centres undefined) | 0 | 0 | 0 | 16µM | ?
CCC1NC(C(=O)O)Cc2c1[nH]c1ccccc21 (centres undefined) | 0 | 0 | 0 | 9.2µM | 7.31µM
CCOC(=O)C(C)On1c(-c2cccc(Cl)c2)nc2ccc([N+](=O)[O-])cc21 (centres undefined) | 0 | 0 | 0 | 21µM | ?
Cc1ccccc1-c1nc(CN2CCC(C(=O)NCc3ccco3)CC2)c(C)o1 | -67 | 0 | 0 | ? | ?
SMILES | IL1B secr inh | HT1080-NT tox | HT1080 IDH1KD tx | DT40 TDP1 no CPT | DT40 TDP1 CPT
COc1cccc(N2CCN(c3ncnc4c3c(-c3ccccc3)cn4-c3ccc(C)cc3)CC2)c1 | - | - | - | 0 | 0
Cc1cccc(CNC(=O)c2cnn(-c3nccc(-c4cc5ccccc5o4)n3)c2C2CC2)n1 | - | - | - | ? | 0[9.04 µM]
O=C(OCc1ccc(O)cc1)c1c(-c2ccsc2)oc2ccc(N3CCOCC3)cc12 | 0 | ? | ? | 13µM | 18µM
C#CCOCCOCCOCCNc1nc(N2CCN(C(=O)Cn3cc(CC(C)O)nn3)CC2)nc(N2CCN(C(=O)[C@H](CCCCN)n3cc(CC(C)O)nn3)CC2)n1 (some centres undefined) | 0 | 0 | 0 | 0 | 0
FC(F)(F)c1nc(-c2cccs2)ncc1-c1nnnn1-c1ccc(Cl)cc1 | 0 | ? | ? | 2.9µM | 4.1µM
CCCC(=O)N=C1SC2CS(=O)(=O)CC2N1c1ccc(-c2nc3ccc(C)cc3s2)cc1 (centres undefined) | 0 | 0 | 0 | ? | ?
O/N=C(/C[n+]1csc2ccccc21)c1ccccc1 | - | - | - | 1.1µM | 1.1µM
COc1cc(OC)cc(C(=O)Nc2ccc3nc4c(c(Nc5ccc(OC)c(OC)c5)c3c2)CCCC4)c1 | - | - | - | 23µM | 4.1µM
CN1/C(=C\C(=S)Nc2ccccc2)C(C)(C)c2ccccc21 | ? | ? | 0 | 2.06µM | 10.3µM
CCN(c1ccccc1)S(=O)(=O)c1ccc(Cl)c(C(=O)N(CC2CCCO2)C2CCS(=O)(=O)C2)c1 (centres undefined) | 0 | 0 | 0 | 20.6µM | ?
O=C(CCC(=O)N/N=C/c1cc(Cl)cc(Cl)c1O)NCc1ccccc1 | 0 | 0 | 0 | 23µM | ?
CN(C(=O)c1ccc(NC(=O)C2CCN(C(=O)OC(C)(C)C)CC2)cc1)C1CCC1 | 0 | 0 | 0 | 18µM | 18µM
O=C(CSc1nc(-c2ccc(F)cc2)[nH]c1-c1ccccc1)Nc1ccccc1 | - | - | - | 12µM | 18µM
Cn1c(=O)c2[nH]c(CCCCCc3nc4ccccc4[nH]3)nc2n(C)c1=O | 0 | 0 | 0 | 0 | 0
COC(=O)Nc1nc2ccc(C(=O)c3ccccc3)cc2[nH]1 | - | - | - | 0.25µM | 0.36µM
Cc1ccccc1OC1C(=O)N(CC2CCCO2)C1c1ccc2c(c1)OCO2 (centres undefined) | 0 | 0 | 0 | 13µM | 14.6µM
Cc1ccc(NC(=S)C2=C(O)c3sccc3N(C)S2(=O)=O)cc1 | 0 | 0 | 0 | ? | ?
COc1ccc(C(=O)Nc2ccc(C(=O)N3CCC(C)CC3)cc2)cc1OC | 0 | 0 | 0 | 0 | 0
CC(c1cccs1)N(C)Cc1nc(CCc2ccccc2)no1 (centres undefined) | 0 | 0 | 0 | 0 | 0
CC(Sc1nc2cc([N+](=O)[O-])ccc2n1-c1ccc(F)cc1)C(=O)NCc1ccc2c(c1)OCO2 (centres undefined) | 0 | 0 | 0 | 15µM | 16µM
COc1cc(C2/C(=C(/O)c3ccc(F)cc3)C(=O)C(=O)N2CCCC(=O)O)ccc1O (centres undefined) | 0 | 0 | 0 | 0 | 0
NS(=O)(=O)c1ccc(CNC(=O)c2cc(-c3ccccn3)nc3ccc(Cl)cc23)cc1 | 0 | 0 | ? | ? | 0
CC1Nc2ccccc2C(=O)N1NS(=O)(=O)c1ccccc1 (centres undefined) | 0 | 0 | 0 | 0 | 0
COc1cc(CNC(C)c2ccccc2)cc(Cl)c1OCC(=O)Nc1ccccc1 (centres undefined) | 0 | ? | 0 | 26µM | 9.2µM
C[C@H](CO)N1C[C@H](C)[C@@H](CN(C)C(=O)CCCN(C)C)OCc2cn(nn2)CCCC1=O | 0 | 0 | 0 | 0 | 0
